This note sets out measurements from PubChem BioAssay (NCI).

Compounds without any hit were thinned out: in the full panel of roughly 83,000, 20% have a hit.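 Assay: single dose, 48 h. Readout: percent growth (0 = no net growth; negative = cell death). Active: <10.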 Unmarked numbers belong to inactive results. The source made the active and inactive calls.

Test systems include SK-MEL-2 melanoma; EKVX NSCLC; SN12C renal; UO-31 renal; ACHN renal; CAKI-1 renal; A498 renal; CCRF-CEM leukemia; MOLT-4 leukemia; SR leukemia; RPMI-8226 leukemia; OVCAR-8 ovarian; OVCAR-5 ovarian; OVCAR-4 ovarian; SK-OV-3 ovarian; IGROV1 ovarian; OVCAR-3 ovarian; HS 578T breast; NCI/ADR-RES ovarian; TK-10 renal.
Holding throughout (assay): NCI-60 one-dose screen, 48 h (100 = growth as untreated, 0 = no growth, -100 = all killed)
What all share (conditions): 10 µM

`CS(=O)(=O)c1nccc(-c2c(-c3cccc(OCCc4ccccc4)c3)nc3sccn23)n1`: the growth is 107% in the experiment on SK-MEL-2 melanoma; 98.6% with EKVX NSCLC; 95.5% with SN12C renal; 71.5% with UO-31 renal; 101% in the experiment with ACHN renal; 85.7% in the experiment on CAKI-1 renal. Besides, the growth was 91.7% in the experiment on A498 renal; 91.3% in the experiment on CCRF-CEM leukemia; 84.5% in the experiment on MOLT-4 leukemia; 85.8% in the experiment with SR leukemia; 96.9% in the experiment on RPMI-8226 leukemia; 98% with OVCAR-8 ovarian. In addition, the growth in the experiment on OVCAR-5 ovarian is 103%; with OVCAR-4 ovarian, 100%; in the experiment on SK-OV-3 ovarian, 96.5%; with IGROV1 ovarian it was 88.7%; with OVCAR-3 ovarian it was 104%; in the experiment with HS 578T breast, 92.4%. Besides, the growth in the experiment on NCI/ADR-RES ovarian is 99.9%.
`C[n+]1c2ccccc2nc2ccccc21`: the growth in the experiment with SK-MEL-2 melanoma was -24.2% (active); with EKVX NSCLC, 54.9%; in the experiment on SN12C renal, -27.8% (active); with UO-31 renal, 42.4%; in the experiment on ACHN renal it was 13.6%; with CAKI-1 renal it was 15.3%. Besides, the growth with A498 renal was 60%; in the experiment with CCRF-CEM leukemia it was -0.566% (active); with MOLT-4 leukemia, 24.9%; in the experiment on SR leukemia, 25.9%; in the experiment with RPMI-8226 leukemia, -17.2% (active); with OVCAR-8 ovarian, 10.3%. Also, the growth in the experiment with OVCAR-5 ovarian was 42.1%; with OVCAR-4 ovarian, 21.9%; in the experiment with SK-OV-3 ovarian, 52%; in the experiment with IGROV1 ovarian, 11%; in the experiment on OVCAR-3 ovarian it was 4.06% (active); in the experiment with HS 578T breast it was -12.1% (active). Further, the growth with NCI/ADR-RES ovarian was 8.6% (active).
As for `COc1ccc2cc(-c3nc4ccccc4s3)c(Cl)nc2c1OC`, the growth with SK-MEL-2 melanoma is 95.8%; in the experiment with EKVX NSCLC, 100%; in the experiment on SN12C renal, 99.9%; in the experiment with TK-10 renal, 118%; in the experiment with ACHN renal, 96.6%; in the experiment with CAKI-1 renal it was 94.5%. The growth in the experiment on A498 renal is 93.1%; in the experiment on CCRF-CEM leukemia, 104%; in the experiment on MOLT-4 leukemia, 92.7%; with SR leukemia, 87.6%; in the experiment with RPMI-8226 leukemia, 101%; with OVCAR-8 ovarian, 103%. Further, the growth in the experiment with OVCAR-5 ovarian is 105%; in the experiment with OVCAR-4 ovarian it was 94.6%; with SK-OV-3 ovarian it was 93.4%; in the experiment with IGROV1 ovarian, 103%; in the experiment on OVCAR-3 ovarian, 91.5%; in the experiment with HS 578T breast, 89.9%. The growth in the experiment on NCI/ADR-RES ovarian is 99.8%.
In the case of `CC(C)=CCC/C(C)=C/CC/C(C)=C/CC/C=C(\C)CC/C=C(\C)CCC(=O)Nc1ccn(C2OC(CO)C(O)C2(F)F)c(=O)n1` (configuration not stated), the growth in the experiment on SK-MEL-2 melanoma was -4.27% (active); in the experiment on EKVX NSCLC it was 34.6%; with SN12C renal it was 15.3%; in the experiment with UO-31 renal, 3.33% (active); in the experiment on ACHN renal it was 6.71% (active); in the experiment on CAKI-1 renal it was -20.9% (active). For the same compound, the growth is -44.9% (active) in the experiment on A498 renal; -6.58% (active) in the experiment with CCRF-CEM leukemia; -14.2% (active) in the experiment with MOLT-4 leukemia; -16.1% (active) in the experiment with SR leukemia; 32.1% in the experiment with RPMI-8226 leukemia; 19.2% with OVCAR-8 ovarian. In addition, the growth in the experiment on OVCAR-5 ovarian was 74.6%; with OVCAR-4 ovarian, 39.9%; in the experiment on SK-OV-3 ovarian it was 31%; in the experiment on OVCAR-3 ovarian, 40.2%; in the experiment with HS 578T breast, 42.5%; in the experiment on NCI/ADR-RES ovarian, 38.8%.
As to `COc1cc(C2C(C#N)=C(N)Oc3cc(O)ccc32)cc(OC)c1OC` (configuration not stated), the growth in the experiment on SK-MEL-2 melanoma was 23.4%; with EKVX NSCLC, 55.3%; in the experiment on SN12C renal, 35.9%; in the experiment on UO-31 renal, 43%; in the experiment on ACHN renal, 51.8%; with CAKI-1 renal it was 30.7%. Further, the growth in the experiment with MOLT-4 leukemia is 6.05% (active); in the experiment on SR leukemia it was 11.4%; in the experiment on RPMI-8226 leukemia, 15.5%; with OVCAR-8 ovarian, 34.4%; with OVCAR-5 ovarian it was 35.5%; in the experiment with OVCAR-4 ovarian, 49.7%. Moreover, the growth with SK-OV-3 ovarian was 44.2%; with IGROV1 ovarian it was 34.9%; with OVCAR-3 ovarian, -38.2% (active); in the experiment on HS 578T breast it was 20%; in the experiment on NCI/ADR-RES ovarian, 38.4%.
As for `CS(=O)(=O)c1nccc(-c2c(-c3ccc(OCCc4ccccc4)cc3)nc3sccn23)n1`, the growth is 108% in the experiment on SK-MEL-2 melanoma; 94% in the experiment with EKVX NSCLC; 90.3% in the experiment on SN12C renal; 90.6% in the experiment with UO-31 renal; 101% in the experiment with ACHN renal; 90% with CAKI-1 renal. Further, the growth was 92% with CCRF-CEM leukemia; 88.9% in the experiment with MOLT-4 leukemia; 88.5% in the experiment on SR leukemia; 94.8% with RPMI-8226 leukemia; 98% in the experiment with OVCAR-8 ovarian; 94.7% in the experiment with OVCAR-5 ovarian. Also, the growth is 67.8% in the experiment with OVCAR-4 ovarian; 101% with SK-OV-3 ovarian; 110% in the experiment with IGROV1 ovarian; 104% in the experiment on OVCAR-3 ovarian; 87% in the experiment on HS 578T breast; 98.3% with NCI/ADR-RES ovarian.
As for `CS(=O)(=O)c1nccc(-c2c(-c3cccc(OCCN4CCOCC4)c3)nc3sccn23)n1`, the growth with SK-MEL-2 melanoma is 102%; in the experiment with EKVX NSCLC, 101%; in the experiment with SN12C renal, 96.8%; with UO-31 renal, 68.5%; in the experiment with ACHN renal it was 90.9%; in the experiment with CAKI-1 renal it was 85.3%. Besides, the growth in the experiment on A498 renal is 59.2%; in the experiment on MOLT-4 leukemia, 93.9%; with SR leukemia, 78.3%; with RPMI-8226 leukemia, 47.8%; with OVCAR-8 ovarian, 92.1%; in the experiment with OVCAR-5 ovarian, 96.6%. In addition, the growth with OVCAR-4 ovarian is 76.8%; with SK-OV-3 ovarian, 84.9%; in the experiment with IGROV1 ovarian it was 80.2%; in the experiment on OVCAR-3 ovarian, 94.8%; in the experiment on HS 578T breast, 88.7%; with NCI/ADR-RES ovarian, 93.3%.
On to `Cc1ccc2nc(Cl)c(-c3nc4ccccc4o3)cc2c1`, for which the growth in the experiment with SK-MEL-2 melanoma is 94.2%; in the experiment on EKVX NSCLC, 88.1%; in the experiment with SN12C renal, 104%; in the experiment with TK-10 renal, 115%; in the experiment with ACHN renal, 76%; in the experiment with CAKI-1 renal, 105%. Besides, the growth in the experiment on A498 renal is 75.6%; in the experiment on CCRF-CEM leukemia it was 98.1%; in the experiment with MOLT-4 leukemia, 81.4%; in the experiment with SR leukemia, 88.6%; in the experiment with RPMI-8226 leukemia it was 97.8%; with OVCAR-8 ovarian it was 99.4%. The growth was 97.8% in the experiment with OVCAR-5 ovarian; 99.3% in the experiment with OVCAR-4 ovarian; 104% in the experiment on SK-OV-3 ovarian; 79.2% with IGROV1 ovarian; 98.3% in the experiment on OVCAR-3 ovarian; 98.6% in the experiment with HS 578T breast. For the same compound, in the experiment on NCI/ADR-RES ovarian, the growth was 89.4%.
